# Assay results published in PubChem BioAssay (Tox21).
# Activity calls are given as the source filed them. A call without a number means that no potency is given here. The call rests on the fitted dose curve; in most records, active means well fitted curve in the direction sought with a large enough effect in the signal ratio in the repeat runs (not every such curve was filed as active); inconclusive means weak or mixed curves, or effect the other way; inactive means no such curve, though single readings can be large or run the other way; the % refers to the signal ratio. Positions of bridges follow the written chain, without caps; N, C: chain ends. Non-standard residues stand in square brackets, D forms with d. Residues, ends and D or L forms follow the SMILES beside them. *: point of attachment. Dab(CH2SO3H) = N[C@@H](CCNCS(=O)(=O)O)C(=O)O; X3 = CC[C@@H](C)CCCCC(=O)*; Dab = NCC[C@H](N)C(=O)O
# Biological target: Estrogen receptor (Homo sapiens) (UniProt P03372)
# Sequence (P03372 whole entry, looked up): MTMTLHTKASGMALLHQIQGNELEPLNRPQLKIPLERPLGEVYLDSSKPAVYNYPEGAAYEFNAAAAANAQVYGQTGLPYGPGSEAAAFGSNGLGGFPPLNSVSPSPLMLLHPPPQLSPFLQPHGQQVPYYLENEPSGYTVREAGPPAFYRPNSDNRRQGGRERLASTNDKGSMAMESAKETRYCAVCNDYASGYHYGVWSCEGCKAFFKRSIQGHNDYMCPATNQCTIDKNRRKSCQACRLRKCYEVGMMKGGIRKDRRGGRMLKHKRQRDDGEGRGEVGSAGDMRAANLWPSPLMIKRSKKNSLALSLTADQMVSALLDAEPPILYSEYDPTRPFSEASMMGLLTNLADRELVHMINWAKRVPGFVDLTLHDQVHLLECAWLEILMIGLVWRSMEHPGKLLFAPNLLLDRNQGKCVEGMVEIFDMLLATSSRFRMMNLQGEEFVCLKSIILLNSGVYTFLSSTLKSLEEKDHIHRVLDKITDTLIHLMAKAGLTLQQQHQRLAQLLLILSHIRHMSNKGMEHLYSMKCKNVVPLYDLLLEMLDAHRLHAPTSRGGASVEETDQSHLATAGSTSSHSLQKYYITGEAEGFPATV
# Assay: qHTS assay to identify small molecule antagonists of the estrogen receptor alpha (ER-alpha) signaling pathway (AID 743069)
# Details: HEK293 ER-alpha-UAS-bla, beta-lactamase ratio, antagonist mode; series mostly up to 69.4 µM
# Excerpt: National Center for Advancing Translational Sciences [NCATS]
# NIH Chemical Genomics Center [NCGC]
# U.S. Environmental Protection Agency [EPA]
# National Institutes of Environmental Health Sciences [NIEHS]
# National Toxicology Program [NTP]
# U.S. Food and Drug Administration [FDA]
# Estrogen receptor (ER), a nuclear hormone receptor, plays an important role in development, metabolic homeostasis and reproduction. Two subtypes of ER, ER-alpha and ER-beta have similar expression patterns with some uniqueness in both types. Endocrine disrupting chemicals (EDCs) and their interactions with steroid hormone receptors like ER causes disruption of normal endocrine function. To identify the compounds that inhibit ER signaling, an ER-alpha-UAS-bla GripTiteTM cell line (Invitrogen, Carlsbad, CA, USA) containing a beta-lactamase reporter gene under the control of an Upstream Activator Sequence (UAS) stably integrated into HEK293 cells was used to screen the Tox21 10K compound library.
# Tox21 Assay Protocol Summary:
# ER-alpha-bla cells were cultured in assay medium containing 2% charcoal stripped FBS overnight in the culture flasks before the assay was performed. The cells were dispensed at 5,000 cells/5 uL of assay medium per well into black wall/clear-bottom 1536-well plates using a Multidrop Combi (ThermoFisher Scientific, Waltham, MA) dispenser. After the assay plates were incubated at a 37C and 5% CO2 for 4 hr, 23 nL of compounds dissolved in DMSO, positive controls or DMSO only was transferred to the assay plate by a Pintool station (Kalypsys, San Diego, CA), followed by addition of 1 uL of 17beta-estradiol in assay medium using a Flying Reagent Dispenser (Aurora Discovery, San Diego, CA). The plates were incubated at 37C and 5% CO2 for 18 hr. Then 1 uL of LiveBLAzerTM B/G FRET substrate was added using a Flying Reagent Dispenser, the plates were incubated at room temperature for 2 hours, and fluorescence intensity was measured by an Envision plate reader (PerkinElmer, Shelton, CT).
# Potency means the concentration at half of the fitted maximal effect.
row,SMILES,Potency
1,O=C1CCCCCCCCCCCCCC1,inactive
2,CC(C)(O/N=C(\C(=O)N[C@@H]1C(=O)N2C(C(=O)[O-])=C(C[n+]3ccccc3)CS[C@H]12)c1csc(N)n1)C(=O)O,inactive
3,CC(=O)N[C@@H](C=O)[C@H](O)[C@H](O)[C@@H](O)CO,inactive
4,CC1=C(/C=C/C(C)=C/C=C/C(C)=C/C=C/C=C(C)/C=C/C=C(C)/C=C/C2=C(C)CCCC2(C)C)C(C)(C)CCC1,inactive
5,OCC1(CO)COC(C(Cl)(Cl)Cl)OC1,inactive
6,Cc1c(O)c(=O)ccn1C,inactive
7,O=C1[O][Bi][O]c2ccccc21,inactive
8,O=C(O)COc1ccccc1/C=N/NC(=O)c1ccncc1,inactive
9,O=P(O)(O)OP(=O)(O)OP(=O)(O)O,inactive
10,CC[C@@H](C)CCCCC(=O)N[C@@H](CCNCS(=O)(=O)O)C(=O)N[C@H](C(=O)N[C@@H](CCNCS(=O)(=O)O)C(=O)N[C@H]1CCNC(=O)[C@H]([C@@H](C)O)NC(=O)[C@H](CCNCS(=O)(=O)O)NC(=O)[C@H](CCNCS(=O)(=O)O)NC(=O)[C@H](CC(C)C)NC(=O)[C@@H](CC(C)C)NC(=O)[C@H](CCNCS(=O)(=O)O)NC1=O)[C@@H](C)O (X3-[Dab(CH2SO3H)]T[Dab(CH2SO3H)][Dab][Dab(CH2SO3H)][dL]L[Dab(CH2SO3H)][Dab(CH2SO3H)]T; lactam 4-C),inactive
11,C1CCc2nnnn2CC1,inactive
12,O=P(O)(O)CP(=O)(O)O,inactive
13,COC1=C(OC)C(=O)C(C/C=C(\C)CC/C=C(\C)CC/C=C(\C)CC/C=C(\C)CC/C=C(\C)CC/C=C(\C)CC/C=C(\C)CC/C=C(\C)CC/C=C(\C)CCC=C(C)C)=C(C)C1=O,inactive
14,CC(C)NCC1CCc2cc(CO)c([N+](=O)[O-])cc2N1 (stereo not given),inactive
15,C[C@H](Cc1ccc(O)c(O)c1)[C@@H](C)Cc1ccc(O)c(O)c1,inactive
16,C[S+](C)CCC(N)C(=O)O (stereo not given),inactive
17,CC(C)CCC[C@@H](C)[C@H]1CC[C@H]2[C@@H]3CC=C4C[C@@H](O)CC[C@]4(C)[C@H]3CC[C@]12C,inactive
18,NCCCC[C@H](NC(=O)[C@@H]1CCCN1C(=O)[C@@H]1CSSC[C@H](N)C(=O)N[C@@H](Cc2ccc(O)cc2)C(=O)N[C@@H](Cc2ccccc2)C(=O)N[C@@H](CCC(N)=O)C(=O)N[C@@H](CC(N)=O)C(=O)N1)C(=O)NCC(N)=O,inactive
19,CN1[C@@H](CC(=O)c2ccccc2)CCC[C@H]1C[C@H](O)c1ccccc1,inactive
20,O=C[C@H](O)[C@@H](O)[C@@H](O)[C@H](O)CO,inactive

row,SMILES,Potency
1,O=C1CCC(c2ccc(-n3ccnc3)cc2)=NN1,inactive
2,O=C(Cn1cnnn1)N[C@@H]1C(=O)N2C(C(=O)O)=C(CSc3nncs3)CS[C@H]12,inactive
3,NC(=O)C1c2ccccc2CCc2ccccc21,inactive
4,C[Se]CC[C@H](N)C(=O)O,inactive
5,O=C1C2CC3CC1CC(O)(C3)C2,inactive
6,CC(=NCc1ccccc1)c1ccccc1O,inactive
7,CCSCC,inactive
8,O=C(O)COc1ccc(C(=O)c2cccs2)c(Cl)c1Cl,inactive
9,C[N+]1(CCCCC[N+]2(C)CCCC2)CCCC1,inactive
10,C=CC1=C(C(=O)O)N2C(=O)[C@@H](NC(=O)/C(=N\O)c3csc(N)n3)[C@H]2SC1 (stereo in doubt),inactive
11,OCl,inactive
12,CN1C(C(=O)Nc2ccccn2)C(=O)c2sc(Cl)cc2S1(=O)=O (stereo not given),inactive
13,C[C@H](NCCc1ccc(O)cc1)[C@H](O)c1ccc(O)cc1,inactive
14,c1ccc2c(c1)OCC(CN1CCCCC1)O2 (stereo not given),inactive
15,COC1[C@@H](O[C@@H]2O[C@H](C)[C@@H](O[C@H]3C[C@@](C)(O)[C@H](OC(=O)CC(C)C)[C@H](C)O3)[C@H](N(C)C)[C@H]2O)[C@@H](CC=O)C[C@@H](C)[C@@H](O)/C=C/C=C/C[C@@H](C)OC(=O)C[C@H]1OC(C)=O (stereo not given in full),inactive
16,NC(=O)[C@@H]1C[C@]2(NC(=O)NC2=O)c2cc(F)ccc2O1,inactive
17,CC(C)Cc1ccc([C@H](C)C(=O)O)cc1,inactive
18,Cc1cn([C@H]2C[C@H](O)[C@@H](CO)O2)c(=O)[nH]c1=O,inactive
19,CCC1OC(=O)C[C@@H](O)[C@H](C)[C@@H](O[C@@H]2O[C@H](C)C[C@H](N(C)C)[C@H]2O)[C@@H](CC=O)C[C@@H](C)C(=O)/C=C/[C@]2(C)OC2C1C (stereo not given in full),16.9 µM [inconclusive] (active)
20,CC[C@H]1OC(=O)C[C@@H](O)[C@H](C)[C@@H](O[C@@H]2O[C@H](C)[C@@H](O)[C@H](N(C)C)[C@H]2O)[C@@H](CCN2C[C@H](C)C[C@H](C)C2)C[C@@H](C)C(=O)/C=C/C(C)=C/[C@@H]1CO[C@@H]1O[C@H](C)[C@@H](O)[C@@H](OC)[C@H]1OC,inactive
